HTT ATP protect: protects HTT-Q103 PC12 cells, measured by ATP | PC12 HTT-Q103 induced, cytoprotection, ATP luminescence, 40 h | Potency, µM (highest dose often 56.4 µM), inactives show cytoprotection (ATP increase), hits mostly activators | 230,000 tested, 0.14% active | AID 1471; note: potency is the fitted concentration of half-maximal effect; % of control where 0% means no effect; nearly all actives have a fitted effect of over 45% in size
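Quantitative HTS on tebufenozide-induced (100 nM) PC12 cells expressing HTTQ103 exon 1–GFP; compounds tested as a concentration series; survival measured via cellular ATP.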
IMPase Li inh: IMPase inhibition in cells with lithium potentiation. CHO-M1 cells, IP1 TR-FRET (IP-One), carbachol + lithium. Potency, µM (series often up to 59.4 µM), for the others: at the highest dose activity, negative = IMPase inhibition, most hits filed as inhibitors. 210,000 tested, 0.35% active. AID 1457;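 note: IP1 builds up when IMPase is blocked and the TR-FRET signal falls; potency is the fitted concentration of half-maximal effect; plate controls were basal vehicle for no effect and high inhibitor control for full effect; nearly all actives have a fitted effect of over 50% in size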
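Readout is a homogeneous TR-FRET IP1 immunoassay (Ex 320, Em 665 and 620), where raised cytosolic IP1 lowers signal. Cells were CHO-M1 treated 30 min at 37C with test compounds plus a little lithium; AC50 values came from Hill-equation fitting.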
HttQ103 aggreg: inhibitors of mutant huntingtin aggregate formation in PC12 cells. PC12 HttQ103-GFP aggregates, Acumen cytometry, 40 h. Potency, µM (top dose mostly 46.1 µM), for the others: at the highest dose activity change, negative = inhibition, most hits filed as inhibitors. 220,000 tested, 1.1% active; note: potency is the fitted concentration of half-maximal effect; % is set by controls: 0 for no effect and ±100 for the full control effect; nearly all actives have a fitted effect of over 60% in size
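Huntingtin Q103 exon 1–GFP aggregates in induced PC12 cells (100 nM tebufenozide) were quantified by cytometry from lysates, with compounds dosed in titration.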
PNC inhibitor: blocks assembly of the perinucleolar compartment; activity change (PNC), negative = inhibition, % at 10 µM; PC3M PTB-GFP, PNC prevalence imaging, 16 h; active compounds read low; 140,000 tested, 3.1% active; AID 2417;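 active = readout at or below -70, meaning at least 70% loss of cells showing the perinucleolar compartment, a nuclear body marking cancer cells; inconclusive = readout between -30 and a set limit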;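 note: plate controls were DMSO wells for no effect and camptothecin positive control wells for full effect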
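Read-out is percentage of cells bearing a perinucleolar compartment, from automated 20x imaging of fixed, Hoechst-stained PC3M PTB-GFP cells. Cells were seeded 4 h, then exposed 16 h to compound (23 nl of library stock) in duplicate plates.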
IMPase inh: membrane-permeable compound that blocks inositol monophosphatase. 120,000 tested, under 10 active. CHO-M1 cells, IP1 accumulation, HTRF TR-FRET ratio. AID 901. inhibition (IP1 accumulation), % at 46.1 µM. P97697; active = well fitted curve in the direction sought with a large enough effect in the signal ratio, not every such curve was filed as active; inconclusive = small, poorly fitted or top-dose-only effect, or a change in a side signal; inactive = no such curve, though single readings can be large or run the other way; the % refers to the signal ratio;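 note: cells stimulated with carbachol in lithium chloride buffer; plate controls were DMSO basal wells for no effect and reference inhibitor wells for full effect; higher means more IMPase inhibition seen as more IP1 and lower FRET ratio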
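Carbachol-driven Gq signalling in CHO-M1 cells (2000/well) generates IP1. Compounds that block IMPase raise IP1 and so reduce the FRET signal from Eu-anti-IP1 and d2-IP1 after a 10 min room-temperature lysis.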
NPSR antagonist: antagonists of human neuropeptide S receptor cAMP signaling | CHO-NPSR cells, cAMP TR-FRET, antagonist mode | Potency, µM (top dose mostly 38.3 µM), for inactives: top-dose activity change, negative = inhibition, most hits filed as inhibitors | 220,000 tested, 1% active | Q6W5P4; note: potency is the fitted concentration of half-maximal effect; % is set by controls: 0 for no effect and ±100 for the full control effect; nearly all actives have a fitted effect of over 50% in size
Target sequence (Q6W5P4 whole entry, looked up): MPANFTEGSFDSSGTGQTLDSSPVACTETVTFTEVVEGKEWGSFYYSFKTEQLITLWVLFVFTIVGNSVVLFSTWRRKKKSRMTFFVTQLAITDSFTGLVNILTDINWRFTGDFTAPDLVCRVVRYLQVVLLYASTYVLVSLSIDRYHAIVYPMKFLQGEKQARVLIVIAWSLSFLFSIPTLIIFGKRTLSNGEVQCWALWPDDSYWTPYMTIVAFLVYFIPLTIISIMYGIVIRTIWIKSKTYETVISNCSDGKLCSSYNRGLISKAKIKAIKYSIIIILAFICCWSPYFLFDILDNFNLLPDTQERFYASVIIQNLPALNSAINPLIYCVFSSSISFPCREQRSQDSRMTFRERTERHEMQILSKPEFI
The depositor's hits bear a star; [ ] = remark or other dose. Sampled rows, rich in hits. Any-hit rate of the full collection: about 3.4%. Unless noted, calls come from the whole dose curve; as a rule, active = well fitted curve in the direction sought with a large enough effect; inconclusive = small, poorly fitted or top-dose-only effect, or another doubt; inactive = no such curve, though single readings can be large; an effect the other way counts as inactive or inconclusive.

For COc1ccc(NC(=O)CSc2cc(C)ccc2C)cn1 the results were HTT ATP protect -2%[10 µM], IMPase Li inh 11%, HttQ103 aggreg 14% and NPSR antagonist -19%.
COc1ccc(C(NC(C)=O)c2ccc3cccnc3c2O)c(OC)c1 (stereo not drawn) was read as HTT ATP protect -107%, IMPase Li inh 0%[38.3 µM], HttQ103 aggreg 4µM*, PNC inhibitor 17, IMPase inh -2 and NPSR antagonist -19%[46.1 µM].
`O=C(O)c1cccc(CN2C(=O)SC(Nc3cccc4ccccc34)C2=O)c1` (stereo not drawn) gave HTT ATP protect -17%[10 µM], IMPase Li inh 4%, HttQ103 aggreg -5%[9.22 µM] and NPSR antagonist 13%.
Screening C[C@H](NC(=O)/C(C#N)=C/c1ccc(O)c(O)c1)c1ccccc1 returned HTT ATP protect -10%, IMPase Li inh 64%, IMPase inh 16 and NPSR antagonist -13%[46.1 µM].
`O=C(NCc1cccs1)C(=O)NCC1OCCCN1S(=O)(=O)c1ccccc1` (stereo not drawn) gave HTT ATP protect 5%[10 µM], IMPase Li inh -13%, HttQ103 aggreg 7%, PNC inhibitor -90* and NPSR antagonist 14%.
`CCSc1nnc(NC(=O)C(C)(C(F)(F)F)C(F)(F)F)s1` gave HTT ATP protect -44%, IMPase Li inh 38%[38.3 µM], HttQ103 aggreg 25µM*, PNC inhibitor 17, IMPase inh 0 and NPSR antagonist -8%[46.1 µM].
`CCCCNC(=O)c1onc(CSc2ccccc2CC)c1C(=O)O` gave HTT ATP protect 2%, IMPase Li inh -2%[38.3 µM], HttQ103 aggreg inconclusive, PNC inhibitor -109*, IMPase inh -8 and NPSR antagonist -15%[46.1 µM].
Screening C[C@@H](C(=O)Nc1ccc2ccccc2c1)[C@H]1C[C@]1(C)[C@H](NC(=O)c1cnccn1)c1ccccc1 returned HTT ATP protect -71%, IMPase Li inh 13%, HttQ103 aggreg inconclusive, PNC inhibitor -91* and NPSR antagonist -28%.
`CC(=O)Nc1ccc(NC2=C/C(=N/S(=O)(=O)c3cccs3)c3ccccc3C2=O)cc1` gave IMPase Li inh 54%, HttQ103 aggreg 5.6µM* and NPSR antagonist 7.9µM*.
For CCn1cc(C(=O)O)c(=O)c2cc(F)c(N3CCN(S(=O)(=O)c4ccc(NC(=O)OC)cc4)CC3)cc21 the results were HTT ATP protect -11%[10 µM], IMPase Li inh -7%, HttQ103 aggreg 32µM*, PNC inhibitor inconclusive, IMPase inh inconclusive and NPSR antagonist -2%.
For CCOC(=S)SCC(=O)Nc1nccs1 the results were HTT ATP protect -13%[10 µM], IMPase Li inh 6%, HttQ103 aggreg 5.6µM* and NPSR antagonist -26%.
For Cc1ccc(-c2onc3ccc(C=O)cc23)cc1 the results were HTT ATP protect -11%, IMPase Li inh 3%[38.3 µM], HttQ103 aggreg -4%[9.22 µM], PNC inhibitor 34, IMPase inh 9 and NPSR antagonist -5%[46.1 µM].
COc1cccc([C@@H]2Oc3ccc(Br)cc3C(=O)[C@H]2OC(=O)Nc2cc(OC)c(OC)c(OC)c2)c1 was read as HTT ATP protect -27% and IMPase Li inh 1%.
For CCOC(=O)c1ccc(NC(=O)N(CC)CC)cc1 the results were HTT ATP protect -23%, IMPase Li inh 17%[38.3 µM], HttQ103 aggreg -22%, PNC inhibitor -92*, IMPase inh 12 and NPSR antagonist 16%[46.1 µM].
Cc1cc([N+](=O)[O-])nn1CC(=O)Nc1nccs1 was read as IMPase Li inh 3%, HttQ103 aggreg 2%, PNC inhibitor -89* and NPSR antagonist 8%.
Screening CC1=C(C(=O)OCc2ccc3c(c2)OCO3)C(c2ccc(F)cc2)NC(=O)N1 (stereo not drawn) returned HTT ATP protect -38%, IMPase Li inh 0%[38.3 µM], HttQ103 aggreg 1.4µM*, PNC inhibitor -2, IMPase inh 4 and NPSR antagonist -10%[46.1 µM].
